The OligoGym collection
Further: reference of the scale not given here.

The sequences below were run against OLFML2A (assay: pooled miR-30 sensor sort-seq; sequence = guide strand). Conditions: shRNA.
For TAACTTTTAAAAATCAGCCTAT, the sensor-assay potency score (higher = more potent) was -0.201.
With TTCAAACATACAGACATCCAGG the sensor-assay potency score (higher = more potent) was -0.00393.
With TTGTAGTCGATCTGGGTGGTGT the sensor-assay potency score (higher = more potent) was -0.246.
TTGTAGGGTAGCTTGTACATGT showed a sensor-assay potency score (higher = more potent) of -0.494.

Each sequence was assayed against OLIG1 in the same assay as above. Conditions: shRNA.
Sequence TTGGTTTTCGTTTTTAAGCAAG has a sensor-assay potency score (higher = more potent) of -1.05.
Work on TATGTAGCTCTTCAACTGCAAG yielded a sensor-assay potency score (higher = more potent) of -1.7.
TCGGCTACTACCAACAACCAAA gave a sensor-assay potency score (higher = more potent) of -1.38.
Sequence TTTAAGAGCGAAAACTCTCTGC has a sensor-assay potency score (higher = more potent) of -0.0663.
TTACCTATTTTAGTAAATCGGG gave a sensor-assay potency score (higher = more potent) of -0.775.
For TACAGCTCTCCAAACAGCTGGT, the sensor-assay potency score (higher = more potent) was -0.013.
With TTGCTTTCTAAGAAACCCCCAG the sensor-assay potency score (higher = more potent) was -0.585.
In the case of TTGTTGATTCTGTACACCGTCA, the sensor-assay potency score (higher = more potent) is reported as -0.445.
TTAACGTCTGTAACAAATCGAA gave a sensor-assay potency score (higher = more potent) of -0.686.
TACCTATTTTAGTAAATCGGGA was tested, and the sensor-assay potency score (higher = more potent) was -0.985.
Work on TAGTAAATCGGGAACACTGGAT yielded a sensor-assay potency score (higher = more potent) of -0.186.
Work on TAACGTCTGTAACAAATCGAAA yielded a sensor-assay potency score (higher = more potent) of -1.41.

Each sequence was assayed against OMD in the same assay as above. Conditions: shRNA.
For TTAAATTCAATTCTGATCTTAT, the sensor-assay potency score (higher = more potent) was -0.256.
TTGTGTGACATTCTTAGAGTAT showed a sensor-assay potency score (higher = more potent) of -0.365.
Sequence TTAGTTGTATTGTTTGACCATT has a sensor-assay potency score (higher = more potent) of -0.906.
Sequence TAGTGCTTCGTTGTTCACCATA has a sensor-assay potency score (higher = more potent) of -1.2.
TATTTCATTATTTTGTAGGTAT showed a sensor-assay potency score (higher = more potent) of 0.614.
Work on TTTGTCGAAGTATTTTTCGGGT yielded a sensor-assay potency score (higher = more potent) of -0.262.
Sequence TTCATTGTAACCAAGAAGGAGT has a sensor-assay potency score (higher = more potent) of -0.273.
Sequence TTTGTTGTGTCCAACACTGAGT has a sensor-assay potency score (higher = more potent) of -0.557.
In the case of TTGGTCATAGTCTTCATCCCAC, the sensor-assay potency score (higher = more potent) is reported as -0.0587.
TTGTAGTAGATTTGGAAGCTTA showed a sensor-assay potency score (higher = more potent) of -0.257.
TTTGAGTAAGTTCTAATCCTAT was tested, and the sensor-assay potency score (higher = more potent) was -0.412.
TATAGGTTTTGTGAAGTCGTAA gave a sensor-assay potency score (higher = more potent) of -0.621.

Each sequence was assayed against OPRK1 in the same assay as above. Conditions: shRNA.
TTACTATCTTGCACAGCACATC showed a sensor-assay potency score (higher = more potent) of -1.6.
AATAGCTGGAGAGAGCAGCTGT showed a sensor-assay potency score (higher = more potent) of 0.381.
With TTCATGAAGAGGTCCCACCAGG the sensor-assay potency score (higher = more potent) was -0.714.
With TTGGTTGCTGTCTTCATCTTTG the sensor-assay potency score (higher = more potent) was -0.766.
For TATCTTGCACAGCACATCCCCA, the sensor-assay potency score (higher = more potent) was -0.82.
TTGTAGTAACTAAAGCATCTGC gave a sensor-assay potency score (higher = more potent) of -0.405.
Work on TTGCTGTCTTCATCTTTGTGTA yielded a sensor-assay potency score (higher = more potent) of -0.644.
In the case of ATCACGAACATGACCAGCGAGT, the sensor-assay potency score (higher = more potent) is reported as -1.24.
TATCGGATGATCACGAACATGA gave a sensor-assay potency score (higher = more potent) of -0.746.
ATGACATCGACGTCTTCCCTGA gave a sensor-assay potency score (higher = more potent) of -0.669.
In the case of TAGCTGGAGAGAGCAGCTGTGC, the sensor-assay potency score (higher = more potent) is reported as -1.45.
TTTCGGACTCTGCTAGTGCTCT gave a sensor-assay potency score (higher = more potent) of -0.953.
